# Data: PubChem BioAssay
# Calls of active or inactive are those of the source. The rule behind the calls is not given here.
# Target: Pantothenate synthetase (Mycobacterium tuberculosis (strain ATCC 25618 / H37Rv)) (UniProt P9WIL5)
# Assay: Coupled enzyme confirmation of inhibitors against recombinant Mtb PanC (AID 375);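 note: 0% = full reaction with vehicle and 100% = no enzyme background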
# Conditions: coupled enzyme assay; at 10 µM, stronger effect = higher value
# Chain of Pantothenate synthetase (Mycobacterium tuberculosis (strain ATCC 25618 / H37Rv)) (P9WIL5 whole entry, looked up): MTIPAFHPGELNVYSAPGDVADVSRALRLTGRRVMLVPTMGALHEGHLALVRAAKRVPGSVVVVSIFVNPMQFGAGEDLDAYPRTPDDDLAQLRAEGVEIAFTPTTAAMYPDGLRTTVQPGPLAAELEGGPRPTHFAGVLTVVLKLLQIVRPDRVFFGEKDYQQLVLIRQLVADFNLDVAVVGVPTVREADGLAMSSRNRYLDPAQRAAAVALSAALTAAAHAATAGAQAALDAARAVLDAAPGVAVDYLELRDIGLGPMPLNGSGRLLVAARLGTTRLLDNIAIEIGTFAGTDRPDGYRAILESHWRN
row,Structure (SMILES),inhibition
1,CCCCOCCCNC(=O)c1cccs1,0% (inactive)
2,COc1ccccc1-n1nnnc1SCc1cc2c(cc1Br)OCO2,0% (inactive)
3,CCCN(CCC)CCCNS(=O)(=O)c1ccc2c(c1)oc(=O)n2C,0% (inactive)
4,COc1ccc2nc3oc(C(=O)N4CCCCC4)cc3cc2c1,12% (inactive)
5,Cc1cc(Cl)cc2c1NC(=O)[C@]21[C@@H]2C(=O)N(Cc3ccccc3)C(=O)[C@@H]2[C@@H]2CCCN21,6% (inactive)
6,Cc1ccc(NC(=O)c2ccco2)c(NC(=O)CN2C(=O)c3ccccc3C2=O)c1,7% (inactive)
7,CCOc1ccc(C(=O)N2CCN(c3ccccc3)CC2)cc1OCC,1% (inactive)
8,CSc1cccc(NS(=O)(=O)c2ccccc2)c1,0% (inactive)
9,O=C(O)c1cccc(COCC(F)(F)C(F)F)c1,0% (inactive)
10,CCOc1ccccc1C(=O)NCCC(=O)O,2% (inactive)
11,Cc1ccc2[nH]c3c(c2c1)CCc1cn[nH]c1-3,0% (inactive)
12,Cc1nc2ccccc2c(=O)n1NC(=O)Nc1ccccc1,0% (inactive)
13,COc1ccc(CCNC(=O)c2cnc3scc(C)n3c2=O)cc1OC,0% (inactive)
14,COc1ccc(OC)c(N(CC(=O)N2CCN(c3cc(Cl)ccc3C)CC2)S(C)(=O)=O)c1,2% (inactive)
15,CC1CCc2nc(NC(=O)CN3CCN(Cc4ccc5c(c4)OCO5)CC3)sc2C1 (stereo not drawn),0% (inactive)
16,COc1ccc(-n2c(SCC(=O)c3c(N)n(C)c(=O)n(C)c3=O)nc3ccccc32)cc1,0% (inactive)
17,C=C(c1ccc(O)cc1)c1ccc(O)cc1,0% (inactive)
18,CN1CCN(/C=N/c2sc3c(c2C#N)CCCCC3)CC1,4% (inactive)
19,Cc1ccc2c(c1)-c1c(cnn1CC(=O)Nc1ccccc1N1CCN(C)CC1)CO2,0% (inactive)
20,O=c1c(-c2ccccc2)coc2c(CN3CCOCC3)c(O)ccc12,6% (inactive)
21,Nc1nc(NCc2ccco2)nn1-c1ccccc1,0% (inactive)
22,C=CCN1C(=O)CS/C1=C(\C#N)S(=O)(=O)c1ccc(C)cc1,0% (inactive)
23,Cn1cnnc1SCC(=O)Nc1ccccc1Sc1ccccc1,7% (inactive)
24,CCOc1ccc(NC(=O)CN(C)S(=O)(=O)c2cccs2)cc1,13% (inactive)

row,Structure (SMILES),inhibition
1,Cc1cnc(C(=O)Nc2ccc(N3CCOCC3)cc2)cn1,4% (inactive)
2,COc1cccc(-n2c(C)nc3c(cnn3-c3ccc(C)cc3)c2=O)c1,3% (inactive)
3,Cc1onc(-c2ccccc2)c1C(=O)N1CCOCC1,9% (inactive)
4,Cc1nc2cc(-n3ccc(=O)cc3)ccc2n1-c1ccccc1,2% (inactive)
5,O=C(Nc1ccc(S(=O)(=O)NCCc2ccccc2)cc1)c1ccc(Br)o1,3% (inactive)
6,CC(C)=CC(=O)N1CCCc2ccccc21,13% (inactive)
7,CC(=O)c1ccccc1OCCn1nnc(-c2ccc(C)cc2)n1,0% (inactive)
8,Cn1nc(-c2ccc(C(=O)N3CCN(c4ccccc4)CC3)cc2)c2ccccc2c1=O,0% (inactive)
9,COc1ccc(NC(=O)c2cc(C3CC3)on2)c(OC)c1,0% (inactive)
10,Cc1ccc(Cn2ncc3c(NCCCN4CCOCC4)ncnc32)cc1,8% (inactive)
11,CCn1cc(C(=O)N2CCCC2)c(=O)c2cc(S(=O)(=O)N3CCOCC3)ccc21,0% (inactive)
12,CCn1c(=N)n(CC(=O)c2ccco2)c2ccccc21,0% (inactive)
13,COc1cc2c(c(OC)c1)C(c1ccncc1)CC(=O)N2 (stereo not drawn),0% (inactive)
14,O=C(C1CCN(C2CC(=O)N(c3ccc(F)cc3)C2=O)CC1)N1CCOCC1 (stereo not drawn),0% (inactive)
15,O=C(C1=C(O)C(=O)N(Cc2ccccc2)C1c1ccncc1)c1ccco1 (stereo not drawn),0% (inactive)
16,CSc1nc(N2CCOCC2)c2c(c1C#N)CCCCC2,0% (inactive)
17,Cc1nc2cc(C(=O)O)ccc2n1-c1ccc(F)cc1F,2% (inactive)
18,CCOC(=O)C1CCCN(C(=O)c2cc3c(=O)n4cccc(C)c4nc3n2C)C1 (stereo not drawn),0% (inactive)
19,Cc1cc(C(F)(F)F)c2c(C)nn(CCc3nn[nH]n3)c2n1,0% (inactive)
20,CCc1nc(SCc2cc(Cl)ccc2OC)n[nH]1,0% (inactive)
21,O=C(O)c1ccc2c(c1)C(=O)N(c1ccc(Cl)cn1)C2=O,8% (inactive)
22,COC(=O)n1c(=S)oc2cc(Cl)ccc21,0% (inactive)
23,Cc1ccc(C(=O)Nc2c(C(=O)N3CCOCC3)cnn2-c2ccccc2)cc1,0% (inactive)
24,CCOC(=O)c1[nH]c2ccc(Br)cc2c1NC(=O)CCN1CCC(C(=O)OCC)CC1,0% (inactive)
